Test results from PubChem BioAssay AID1159580 (chemical genetic matrix, 2015).
Where “and” joins values, the source holds several entries; their conditions need not be identical. Equal values may be shown once. In all, about 5,500 compounds went through this assay and about 2,000 (36%) were called active. Inconclusive results (about 18%) are left out. No stated cut-off is given here; in the data, active means normalized growth mostly below about 0.91 (no sharp cut-off); inconclusive means no clear call, values can overlap the other calls; inactive means mostly above about 0.92. Some of the results follow.

Assay: chemical genetic growth profiling, strain panel (AID 1159580);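 further: tested at 20 µM; growth read once vehicle control cultures reached saturation at 30 °C; 1 = growth at the plate median or of vehicle wells; lower values mean less growth of the strain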
Conditions: growth OD

Measured: normalized growth

CC(C)(C)NCC(O)c1cc(O)cc(O)c1 (stereo not drawn)
inactive: S. cerevisiae deletion strains, locus YKL009W, strain mrt4, hits give low values 0.961 | S. cerevisiae deletion strains, locus YKL068W, hits give low values 0.975 | S. cerevisiae deletion strains, locus YKL085W, strain MDH1 (second series), hits give low values 0.967 | S. cerevisiae deletion strains, locus YKL085W, strain MDH1, hits give low values 0.967 | S. cerevisiae deletion strains, locus YKL160W, strain elf1, hits give low values 0.934 | S. cerevisiae deletion strains, locus YKL190W, strain CNB1, hits give low values 0.994 | S. cerevisiae deletion strains, locus YKR001C, strain vps1, hits give low values 0.994 | S. cerevisiae deletion strains, locus YKR026C, strain gcn3, hits give low values 0.983 | S. cerevisiae deletion strains, locus YKR091W, strain srl3, hits give low values 0.978 | S. cerevisiae deletion strains, locus YLL001W, strain dnm1, hits give low values 1 | S. cerevisiae deletion strains, locus YLL026W, hits give low values 0.984 | S. cerevisiae deletion strains, locus YLL041C, strain sdh2, hits give low values 0.993 | S. cerevisiae deletion strains, locus YLR027C, strain aat2, hits give low values 0.987 | S. cerevisiae deletion strains, locus YLR039C, strain RIC1, hits give low values 0.978 | S. cerevisiae deletion strains, locus YLR058C, strain SHM2, hits give low values 0.987 | S. cerevisiae deletion strains, locus YLR102C, strain apc9, hits give low values 0.982 | S. cerevisiae deletion strains, locus YLR113W, strain HOG1, hits give low values 0.981 | S. cerevisiae deletion strains, locus YLR221C, strain rsa3, hits give low values 1.01 | S. cerevisiae deletion strains, locus YLR258W, strain gsy2, hits give low values 0.993 | S. cerevisiae deletion strains, locus YLR262C, strain YPT6 (second series), hits give low values 1 | S. cerevisiae deletion strains, locus YLR262C, strain YPT6, hits give low values 0.979 | S. cerevisiae deletion strains, locus YLR268W, strain sec22, hits give low values 0.951 | S. cerevisiae deletion strains, locus YLR320W, strain mms22, hits give low values 0.981 | S. cerevisiae deletion strains, locus YLR330W, strain CHS5, hits give low values 0.976 | S. cerevisiae deletion strains, locus YLR342W, strain FKS1 (second series), hits give low values 0.99 | S. cerevisiae deletion strains, locus YLR342W, strain FKS1, hits give low values 0.991 | S. cerevisiae deletion strains, locus YLR357W, strain rsc2, hits give low values 0.967 | S. cerevisiae deletion strains, locus YLR370C, strain arc18, hits give low values 0.975 | S. cerevisiae deletion strains, locus YLR371W, strain rom2, hits give low values 0.964 | S. cerevisiae deletion strains, locus YLR384C, strain iki3, hits give low values 0.988 | S. cerevisiae deletion strains, locus YLR418C, strain cdc73, hits give low values 0.996 | S. cerevisiae deletion strains, locus YML016C, strain PPZ1, hits give low values 0.992 | S. cerevisiae deletion strains, locus YML032C, strain rad52, hits give low values 0.99 | S. cerevisiae deletion strains, locus YML120C, strain ndi1, hits give low values 0.967 | S. cerevisiae deletion strains, locus YML124C, strain tub3, hits give low values 0.983 | S. cerevisiae deletion strains, locus YMR058W, strain fet3, hits give low values 1 | S. cerevisiae deletion strains, locus YMR078C, strain ctf18, hits give low values 0.976 | S. cerevisiae deletion strains, locus YMR125W, strain sto1, hits give low values 0.959 | S. cerevisiae deletion strains, locus YMR129W, hits give low values 0.969 | S. cerevisiae deletion strains, locus YMR205C, strain PFK2, hits give low values 0.984 | S. cerevisiae deletion strains, locus YMR223W, strain ubp8, hits give low values 1.02 | S. cerevisiae deletion strains, locus YMR231W, strain pep5, hits give low values 0.98 | S. cerevisiae deletion strains, locus YMR263W, strain SAP30, hits give low values 0.984 | S. cerevisiae deletion strains, locus YMR307W, strain GAS1, hits give low values 1.04 and 0.986 | S. cerevisiae deletion strains, locus YNL067W, strain RPL9B, hits give low values 0.985 | S. cerevisiae deletion strains, locus YNL071W, strain lat1, hits give low values 0.995 | S. cerevisiae deletion strains, locus YNL128W, strain TEP1, hits give low values 1.01 | S. cerevisiae deletion strains, locus YNL175C, strain NOP13, hits give low values 0.995 | S. cerevisiae deletion strains, locus YNL183C, strain NPR1, hits give low values 0.943 | S. cerevisiae deletion strains, locus YNL197C, strain WHI3, hits give low values 1 | S. cerevisiae deletion strains, locus YNL209W, strain ssb2, hits give low values 0.989 | S. cerevisiae deletion strains, locus YNL224C, strain SQS1, hits give low values 1.01 | S. cerevisiae deletion strains, locus YNL233W, strain BNI4, hits give low values 0.993 | S. cerevisiae deletion strains, locus YNL248C, strain rpa49, hits give low values 0.923 | S. cerevisiae deletion strains, locus YNL271C, strain bni1, hits give low values 0.985 | S. cerevisiae deletion strains, locus YNL298W, strain CLA4, hits give low values 0.979 | S. cerevisiae deletion strains, locus YNL307C, strain MCK1, hits give low values 0.975 | S. cerevisiae deletion strains, locus YNL322C, strain KRE1 (second series), hits give low values 0.953 | S. cerevisiae deletion strains, locus YNL322C, strain KRE1, hits give low values 0.979 | S. cerevisiae deletion strains, locus YNR049C, strain mso1, hits give low values 0.983 | S. cerevisiae deletion strains, locus YNR052C, strain pop2, hits give low values 0.983 | S. cerevisiae deletion strains, locus YOL006C, strain TOP1, hits give low values 1.06 | S. cerevisiae deletion strains, locus YOL012C, strain htz1 0.966 | S. cerevisiae deletion strains, locus YOL147C, strain pex11, hits give low values 0.969 | S. cerevisiae deletion strains, locus YOR001W, strain rrp6, hits give low values 1.01 | S. cerevisiae deletion strains, locus YOR061W, strain CKA2, hits give low values 1 | S. cerevisiae deletion strains, locus YOR069W, strain VPS5, hits give low values 0.986 | S. cerevisiae deletion strains, locus YOR070C, strain gyp1, hits give low values 0.986 | S. cerevisiae deletion strains, locus YOR080W, strain dia2, hits give low values 0.996 | S. cerevisiae deletion strains, locus YOR083W, strain WHI5 (second series), hits give low values 0.987 | S. cerevisiae deletion strains, locus YOR083W, strain WHI5, hits give low values 0.908 | S. cerevisiae deletion strains, locus YOR106W, strain vam3, hits give low values 0.933 | S. cerevisiae deletion strains, locus YOR136W, strain idh2, hits give low values 0.992 | S. cerevisiae deletion strains, locus YOR144C, strain elg1, hits give low values 0.989 | S. cerevisiae deletion strains, locus YOR184W, strain ser1, hits give low values 0.991 | S. cerevisiae deletion strains, locus YOR231W, strain MKK1, hits give low values 1.01 | S. cerevisiae deletion strains, locus YOR265W, strain rbl2, hits give low values 0.992 | S. cerevisiae deletion strains, locus YOR270C, strain vph1, hits give low values 0.932 | S. cerevisiae deletion strains, locus YOR290C, strain snf2, hits give low values 0.967 | S. cerevisiae deletion strains, locus YOR316C, strain cot1, hits give low values 0.982 | S. cerevisiae deletion strains, locus YPL051W, strain arl3, hits give low values 0.968 | S. cerevisiae deletion strains, locus YPL055C, strain LGE1, hits give low values 1.01 and 0.983 | S. cerevisiae deletion strains, locus YPL078C, strain atp4, hits give low values 0.944 | S. cerevisiae deletion strains, locus YPL106C, strain sse1, hits give low values 0.97 | S. cerevisiae deletion strains, locus YPL240C, strain hsp82, hits give low values 1.01 | S. cerevisiae deletion strains, locus YPL241C, strain CIN2, hits give low values 0.987 | S. cerevisiae deletion strains, locus YPL256C, strain CLN2, hits give low values 0.959 | S. cerevisiae deletion strains, locus YPR119W, strain clb2, hits give low values 0.975 | S. cerevisiae deletion strains, locus YPR141C, strain kar3, hits give low values 0.976 | S. cerevisiae deletion strains, locus YPR163C, strain tif3, hits give low values 0.978 | S. cerevisiae deletion strains, locus YPR167C, strain met16, hits give low values 0.974 | S. cerevisiae deletion strains, strain wtn01, hits give low values 0.99 | S. cerevisiae strains, strain wild type, hits give low values 0.993
